Measured values published in the supplement of paper PMC6555819.

Tests used:
Experiment in all cases: PBM binding z-score (relative to random genomic background probes); higher = stronger binding; sequences stand for … in GC…GCGATTGACAGCGTAGAATGAAGG
[1] = system: PPARg:RXRa DBDmut IVT, anti-RXR (DBD mutation: RXRa K156A/R161A, NR concentration 270 nM, RXRa partner concentration 90 nM)
Summary of the method: (§1)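 Custom Agilent 4×180K protein-binding microarrays carried double-stranded probes. Their 34-nt variable regions held direct-repeat seeds, single-nucleotide variants, half-site ablations and random human genomic background sequences. Arrays were incubated 1 h with ligand-free nuclear receptor dimers in PBS pH 7.4, 2% milk, 0.02% Triton X-100, 1 mM DTT, 0.2 mg/mL BSA and 0.4 mg/ml salmon testes DNA. Antibodies against each partner (one per run) detected binding, and scanned fluorescence was regression-normalized. Binding z-scores use random background probes as reference.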

[2] = system: PPARg:RXRa IVT, anti-PPARg (NR concentration 270 nM, RXRa partner concentration 90 nM)
Summary of the method: as §1

[3] = system: PPARg homodimer (NR concentration 180 nM)
Summary of the method: as §1

[4] = system: PXR:RXRa (NR concentration 270 nM, RXRa partner concentration 90 nM)
Summary of the method: as §1

[5] = system: PXR homodimer (NR concentration 270 nM)
Summary of the method: as §1

[6] = system: RARa:RXR (NR concentration 270 nM, RXRa partner concentration 90 nM)
Summary of the method: as §1

[7] = system: RARa homodimer (NR concentration 270 nM)
Summary of the method: as §1

[8] = system: RARb:RXRa (NR concentration 270 nM, RXRa partner concentration 90 nM)
Summary of the method: as §1

[9] = system: RARb homodimer (NR concentration 270 nM)
Summary of the method: as §1

[10] = system: RARg:RXRa (NR concentration 270 nM, RXRa partner concentration 90 nM)
Summary of the method: as §1

[11] = system: RARg homodimer (NR concentration 270 nM)
Summary of the method: as §1

[12] = system: RXRa DBDmut IVT, anti-RXR (DBD mutation: RXRa K156A/R161A, NR concentration 90 nM)
Summary of the method: as §1

[13] = system: RXRa homodimer (NR concentration 180 nM)
Summary of the method: as §1

[14] = system: THRa:RXRa (NR concentration 90 nM, RXRa partner concentration 90 nM)
Summary of the method: as §1

[15] = system: THRa homodimer (NR concentration 90 nM)
Summary of the method: as §1

[16] = system: VDR homodimer (NR concentration 270 nM)
Summary of the method: as §1

[17] = system: VDR:RXRa (NR concentration 270 nM, RXRa partner concentration 90 nM)
Summary of the method: as §1

| Sequence | PBM binding z-score [1] | PBM binding z-score [2] | PBM binding z-score [3] | PBM binding z-score [4] | PBM binding z-score [5] | PBM binding z-score [6] | PBM binding z-score [7] | PBM binding z-score [8] | PBM binding z-score [9] | PBM binding z-score [10] | PBM binding z-score [11] | PBM binding z-score [12] | PBM binding z-score [13] | PBM binding z-score [14] | PBM binding z-score [15] | PBM binding z-score [16] | PBM binding z-score [17] |
| --- | --- | --- | --- | --- | --- | --- | --- | --- | --- | --- | --- | --- | --- | --- | --- | --- | --- |
| TCGAGTAGGTTACGGGGGCCTTCAGGGATGAAGA | 4.03 | 4.68 | 0.342 | 1.52 | 0.275 | 1.48 | -0.236 | 1.58 | 1.03 | 1.81 | 1.33 | 0.49 | 1.47 | 1.95 | 0.405 | 0.302 |  |
| TCGAGTAGGTTACGGGGCCATTCAGGGATGAAGA | 3.76 | 4.63 | 0.412 | 0.639 | -0.128 | 0.892 | -0.208 | 1.44 | 1.21 | 0.957 | 0.954 | 0.0548 | 1.06 | 2.47 | 0.44 | 0.657 |  |
| CTATGTAGGTTAAGGGGGTCATACAGTTTGAAAG | 7.64 | 7.1 | 3.8 | 5.63 | 8.43 | 5.95 | 2.55 | 3.77 | 3.95 | 5.39 | 4.06 | 2.32 | 6.26 | 4 | 2 | 5.41 |  |
| CCGAGTAGGTTACGAGGTGGCATTCAGTGCGAAT | 4.75 | 3.92 | 0.24 | 0.618 | -0.0659 | 0.472 | -0.0316 | 1.03 | 0.473 | 0.479 | 0.466 | 0.226 | 0.697 | 0.837 | -0.2 | 0.0157 |  |
| CTATGTAGGCTAAGGGGGTCATTCAGTTTGAAAG | 5.39 | 5.71 | 1.72 | 5.12 | 8.71 | 5.12 | 0.465 | 2.69 | 3.39 | 4.23 | 2.53 | 1.96 | 4.7 | 3.45 | 1.51 | 4.02 |  |
| CTATGTAGGTTAAGGAGGTCATTCAGTTTGAAAG | 7 | 7.07 | 2.9 | 5.67 | 12 | 4.51 | 0.704 |  | 3.79 | 3.89 | 3.37 | 1.97 | 4.07 | 3.68 | 1.59 | 4.47 |  |
| TCGAGTAGGTTACGTGGGCATTCAGGGATGAAGA | 3.11 | 2.65 | -0.0563 | -0.044 | -0.265 | 0.41 | -0.517 | 0.704 | 0.175 |  | 0.607 | 0.0477 | 0.631 | 0.726 | -0.426 | -0.34 |  |
| TCAAGTAGGTTACGGGGGCATTCAGGGATGAAGA | 6.98 | 7.48 | 3.45 | 3.45 | 2.97 | 3.18 | 1.26 |  | 2.65 | 3.75 | 3.05 | 2.81 | 3.19 | 3.8 | 2.1 | 4.17 | 4.11 |
| CTATGTAGGTTAAAGGGGTCATTCAGTTTGAAAG | 7.95 | 7.63 | 7.13 |  | 13 |  | 1.99 | 3.87 | 4.23 | 5.28 | 4.06 | 2.87 | 6.56 | 3.91 | 1.29 | 6.99 |  |
| CCGAGTAGGTTACGAGGCGGCATTCAGTGCGAAT | 4.1 | 3.3 | 0.605 | -0.147 | -0.255 | 0.2 | -0.448 | 0.768 | 0.155 | 0.238 | 0.173 | 0.159 | 0.329 |  | -0.252 | -0.284 |  |
| CTATGTAGGTAAAGGGGGTCATTCAGTTTGAAAG | 6.89 | 7.06 | 3.59 | 5.82 | 10.7 | 6.13 | 1.83 |  | 3.55 | 4.43 | 2.93 | 2.5 | 5.6 | 3.66 | 1.73 | 6.01 |  |
| CTATGTAGGTTAAGGGGGTTATTCAGTTTGAAAG | 6.94 | 7.29 | 2.61 | 3.46 | 5.03 |  | 1.62 | 2.24 | 2.15 | 2.55 | 1.56 | 1.43 | 2.57 | 2.53 | 1.4 | 3.24 |  |
| CCGAGTAGGTTACGGGGGGGCATTCAGTGCGAAT | 5.07 | 5.61 | 4.19 | 5.79 | 7.32 | 4.18 | 2.21 |  | 3.09 | 4.41 | 4.19 | 2.7 | 2.73 | 4.4 | 3.04 | 4.76 |  |
| CTATGTAGGTTAATGGGGTCATTCAGTTTGAAAG | 7.34 | 7.83 | 3.7 |  | 13.3 | 6.66 | 1.57 | 3.3 | 3.6 | 4.72 | 3.17 | 3.07 | 6.2 | 4.28 | 3.09 | 7.21 |  |
| CCGAGTAGGTTACGAGGGGGCATTTAGTGCGAAT | 4.67 | 4.43 | 1.41 | 4.52 | 2.55 | 3.03 | 0.176 | 2.09 | 2.18 | 3.09 | 2.33 | 1.31 | 2.16 | 3.92 | 0.585 | 2.81 |  |
| TCGAGTAGGTTACGGGGGCATTCATGGATGAAGA | 5.12 | 5.88 | 1.86 | 3.32 | 1.27 | 2.88 | 0.144 | 2.51 | 2.23 | 3.37 | 2.71 | 1.74 | 2.93 | 2.63 | 1.13 | 3.57 |  |
| TCGAGTAGGTTACGGGGGCATTCAGGGATGAAGA | 4.99 | 5.99 | 1.92 |  | 1.53 | 2.98 | 1.5 | 2.61 | 2.45 | 3.55 | 2.61 | 1.79 | 2.77 | 3.81 | 1.25 | 2.57 | 4 |
| TCGAGTAGGTTACTGGGGCATTCAGGGATGAAGA | 5.34 | 6.18 | 0.888 |  | -0.522 | 0.925 | -0.357 | 1.08 | 0.974 | 0.621 | 0.564 | 0.0231 | 0.761 | 1.83 | -0.116 | -0.285 |  |
